Experimental data as given in PubChem BioAssay.
“And” between values parts separate entries of the source, which are not always exact repeats. Equal entries are not always repeated. Records with an inconclusive call do not appear. The source made the active and inactive calls.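 The calls were made as follows: active = GFP signal, as percent of the solvent control, above the screen mean plus 3 SD, about 149; inconclusive = no reading because the compound's own fluorescence upset strain identification; inactive = the rest.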

assay: modulators of LAP4-GFP expression in yeast, primary screen, S. cerevisiae, multiplex flow cytometry (AID 1873); details: 3 h, at 10 µM, active compounds read high

GFP response vs DMSO, inactive:
COc1cc(C2NCCc3c2[nH]c2ccccc32)ccc1OC(C)C (stereo unspecified) 90.4%, O=C(CSCc1ccccc1)NCCCN1CCOCC1 98%, O=C(N1CCCCC1)C1(c2ccccc2)CCOCC1 129%, CCCC(=O)O[C@]1(C(=O)COC(C)=O)CC[C@H]2[C@@H]3C[C@H](F)C4=CC(=O)C=C[C@]4(C)[C@@]3(F)[C@@H](O)C[C@@]21C 107%, O=c1ccc2c(o1)/C(=C/C=C(Cl)Cl)CCC2 110%, COc1cc(Cc2cnc(N)nc2N)cc(OC)c1OC 84.8% and 103%, O=C(CC(NC(=O)OCc1ccccc1)C(=O)O)OCc1ccccc1 (stereo unspecified) 98%, O=c1c(-c2ccccc2)c(O)c2cccc3c2n1CCC3 132%, O=C(O)C1CCN(C(=O)COc2ccc3c4c(c(=O)oc3c2)CCC4)CC1 112%, CCOC(=O)c1cccc(P(C)(C)=O)c1 90.1%, O=C(O)c1cc2cc(F)ccc2[nH]1 98.6%, O=C(O)c1ccccc1C(=O)OCCCCOC(=O)c1ccccc1C(=O)O 82.2%, Cn1nc(-c2ccc(Cl)cc2)nc2c(=O)n(C)c(=O)nc1-2 137%, O=c1[nH]c(=O)n([C@H]2C[C@H](O)[C@@H](CO)O2)cc1C(F)(F)F 94%, COc1ccc(-c2cc(C(=O)N3CCOCC3)c3cc(C)ccc3n2)cc1 110%, Cc1ccc2c(c1)c1c3n2CCCN(Cc2ccccc2)C3CCC1 (stereo unspecified) 103%
